12-LOX inh = Primary qHTS assay for inhibitors of human arachidonate 12S-lipoxygenase (ALOX12): Round 2; Polyunsaturated fatty acid lipoxygenase ALOX12 (Homo sapiens), P18054; purified 12hLO, xylenol orange hydroperoxide absorbance; Potency, µM (highest dose often 108 µM), for the others: at the highest dose activity change, negative = inhibition, actives largely listed as inhibitors; actives 1.1% (n = 580,000)
Target sequence (P18054 whole entry, looked up): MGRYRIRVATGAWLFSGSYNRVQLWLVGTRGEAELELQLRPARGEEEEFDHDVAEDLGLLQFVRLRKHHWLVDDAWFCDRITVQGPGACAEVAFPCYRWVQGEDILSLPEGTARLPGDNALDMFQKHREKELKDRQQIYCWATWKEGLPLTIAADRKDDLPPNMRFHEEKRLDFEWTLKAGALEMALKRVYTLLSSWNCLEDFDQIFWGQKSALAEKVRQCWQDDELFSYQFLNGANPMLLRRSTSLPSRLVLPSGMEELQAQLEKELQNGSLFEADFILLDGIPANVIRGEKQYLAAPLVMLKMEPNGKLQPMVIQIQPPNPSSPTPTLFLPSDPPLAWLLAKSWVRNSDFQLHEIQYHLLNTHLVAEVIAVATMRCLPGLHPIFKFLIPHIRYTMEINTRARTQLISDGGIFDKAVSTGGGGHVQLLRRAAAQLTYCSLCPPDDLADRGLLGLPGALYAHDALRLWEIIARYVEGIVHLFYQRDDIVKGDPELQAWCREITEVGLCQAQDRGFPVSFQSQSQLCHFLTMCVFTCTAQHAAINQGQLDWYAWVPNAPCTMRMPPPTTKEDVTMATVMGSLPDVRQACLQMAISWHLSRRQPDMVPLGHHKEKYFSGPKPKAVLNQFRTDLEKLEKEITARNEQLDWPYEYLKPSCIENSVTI
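Hydroperoxide product was detected by ferrous iron/xylenol orange as the 573 to 405 nm absorbance ratio. Arachidonic acid at 40 uM (final) was turned over for 30 min at room temperature by 150 nM human 12hLO, pH 7.0 Hepes buffer, after 15 min compound preincubation.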
DT40 TDP1 no CPT = qHTS for Inhibitors of human tyrosyl-DNA phosphodiesterase 1 (TDP1): qHTS in cells in absence of CPT. DT40 Tdp1-/- hTDP1 cells, no CPT, ATP luminescence, 48 h. Potency, µM (titrated, usually from 46.2 µM), without a hit: at the top dose activity change, negative = growth inhibition, usual class: inhibitors. actives 15% (n = 420,000). AID 686978, 2013; also: nearly all actives have a fitted effect of over 55% in size
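Luminescent ATP content (CellTiter-Glo) served as the growth readout. Knockout chicken DT40 cells expressing human TDP1 were exposed to compounds without camptothecin for a minimum 48 hr at 37 °C.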
ELG1 DNA repair = qHTS screen for small molecules that inhibit ELG1-dependent DNA repair in human embryonic kidney (HEK293T) cells expressing luciferase-tagged ELG1 | HEK293T ELG1-luciferase reporter, luminescence, 16 h; DNA damage induced by 5-fluorouridine | actives 2.3% (n = 330,000) | Potency, µM (doses to about 46.1 µM), inactives show at the highest dose activity change, negative = inhibition, actives largely listed as inhibitors; also: nearly all actives have a fitted effect of over 55% in size
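5-Fluorouridine DNA damage + compound/DMSO, 2,000 cells/well, 16 h, 37 °C/5% CO2. ONE-Glo, 30 min RT, luminescence. Readout = decrease in reporter signal.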
TDP1 cell CPT = qHTS for Inhibitors of human tyrosyl-DNA phosphodiesterase 1 (TDP1): qHTS in cells in presence of CPT; chicken DT40 Tdp1-/-;hTDP1 cells + 20 nM CPT, ATP luminescence, 48 h; Potency, µM (series often up to 46.2 µM), without a hit: at the top dose activity change, negative = growth inhibition, most hits filed as inhibitors; actives 12% (n = 420,000); also: nearly all actives have a fitted effect of over 55% in size
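Chicken DT40 Tdp1-/- cells stably complemented with human TDP1 were seeded at 400 cells/well in medium containing 20 nM camptothecin, exposed to pin-transferred compounds, and grown at 37 °C for at least 48 hr. Viability was read as ATP luminescence.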
VP16 counter = VP16 counterscreen qHTS for inhibitors of ROR gamma transcriptional activity; Drosophila S2 Gal4-VP16 UAS-luciferase, luminescence, 20 h; Potency, µM (highest dose often 53.6 µM), for inactives: top-dose activity, negative = inhibition, usual class: inhibitors; actives 3.5% (n = 310,000);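 also: Gal4-VP16 expression switched on by copper sulfate through the metallothionein promoter; nearly all actives have a fitted effect of over 50% in size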
RORgamma inh = qHTS for inhibitors of ROR gamma transcriptional activity; Drosophila S2 Gal4-RORgamma UAS-luciferase reporter, 20 h; AID 2551, 2010; actives 5.4% (n = 310,000); Potency, µM (doses to about 53.6 µM), for inactives: at the top dose activity change, negative = inhibition, most hits filed as inhibitors; also: nearly all actives have a fitted effect of over 60% in size
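Luciferase reporter read in Schneider cells carrying Gal4-RORγ (mouse) and UAS-Photinus luciferase; cells given compound 1 h before 700 uM copper sulfate induction, then incubated 20 h at ambient temperature.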
Active calls of the source: *; i = inactive; ? = inconclusive; · = not tested or not shown; [ ] = dose if it differs, or a comment. In the library only some 15% were active in any assay of this set; here they are far more common. Calls follow the shape of the dose curve; as a rule, active = well fitted curve in the direction sought with a large enough effect; inconclusive = small, poorly fitted or top-dose-only effect, or another doubt; inactive = no such curve, though single readings can be large; an effect the other way counts as inactive or inconclusive. % is scaled to controls: 0 for no effect and ±100 for the full control effect; potency is read from the fitted curve at half-maximal effect.

SMILES	12-LOX inh	DT40 TDP1 no CPT	ELG1 DNA repair	TDP1 cell CPT	VP16 counter	RORgamma inh
CCCCNc1c(-c2cccc(-c3ccc(OC)cc3)c2)nc2cc(C)ccn12	?	18µM*	23µM*	16µM*	·	·
O=C(Cn1ncc2c3ccccc3n(Cc3ccccc3F)c2c1=O)NCCCN1CCCC1=O	-13%	-20%	-1%	?	-5%	4%
O=C(NCCN1CCN(C(=O)c2cccc(Br)c2)CC1)C(=O)Nc1ccc(Br)cc1	-23%	26µM*	-11%	13µM*	-16%	?
O=C(CCn1ccn2nc3c(c2c1=O)CCCC3)Nc1cccc(OC(F)(F)F)c1	12%	·	·	·	·	·
CC(C)c1ccccc1NC(=O)CSC1=Nc2ccccc2C2CC=NN12 (stereo not drawn)	37%	·	·	·	·	·
Cc1ccc(Cc2c(-c3ccc(C#N)cc3)nc3ccc(Cl)cn23)cc1	?	?	·	-24%	·	·
COc1cc(OC)cc(C(=O)Nc2nc3ccccc3[nH]2)c1	0%	29µM*	?	21µM*	5.6µM*	3.2µM*
CC(=O)Nc1ccc(CN(CCN2CCCCC2)CC2CCCN(C3CCCC3)C2)cc1 (stereo not drawn)	3%	·	·	·	·	·
CCNC(=O)/C(C#N)=C/c1c(N2CCN(c3cccc(Cl)c3)CC2)nc2c(C)cccn2c1=O	0%	?	-12%	?	0%	-2%
CC(C)Oc1nnc(SCC(=O)NCc2ccccc2)s1	0%	·	·	·	·	·
Cc1cccc(NC(=O)c2sc(-n3nc(C)c(Cl)c3C)nc2C)c1	7%	·	·	·	·	·
Cc1ccsc1CN(C)Cc1ccccc1	24%	·	·	·	·	·
CCCCCCn1c(=O)n2n(c1=O)[C@@H]1CN(S(=O)(=O)c3ccc(C)cc3)C[C@]1(O)[C@@H](OC(=O)NC1CC1)C2	?	16µM*	·	?	·	·
COc1ccc(CN2CCCC3(C2)C(=NC2CCCC2)NC(=O)N3c2cccnc2)cc1 (stereo not drawn)	6%[6.33 µM]	·	·	·	·	·
COc1ccccc1C(=O)N1CCCC(c2nc(-c3cc(OC)c(OC)c(OC)c3)no2)C1 (stereo not drawn)	10%	?	7.3µM*	-18%	6%	?
COC(=O)c1ccccc1NC(=O)O[C@@H]1CO[C@H]2[C@@H]1OC[C@@H]2Nc1nccc(-c2ccc(N(C)C)cc2)n1	10%	·	·	·	·	·
CCN(CC(=O)Nc1ccc(NC(C)=O)cc1)C(=O)COc1ccccc1-c1ccccc1	-12%	-11%	-8%	-21%	·	·
Brc1ccc(-c2ccnc3nc(-c4ccco4)nn23)s1	0%	·	·	·	·	·
CN(C)c1ccc(-c2noc([C@@H]3CCCN3Cc3nc4ccccc4n3C)n2)cn1	95%[176 µM]	·	·	·	·	·
N#Cc1ccc2c(=O)n(-c3ccccc3)sc2c1	0.45µM*	2.6µM*	·	3.3µM*	·	·
Cc1ccc(S(=O)(=O)N(C)Cc2ccccc2)cc1C(=O)N1CCCCC1	6%	?	?	15µM*	-17%	-4%
CCN(CC)c1ccc(C2NC(=O)c3ccccc3N2)cc1 (stereo not drawn)	7%	13µM*	·	7.3µM*	·	·
Cn1nc(C(=O)NC(c2ccccc2)c2cccs2)c2ccccc2c1=O (stereo not drawn)	-10%	·	·	·	·	·
CCCN1CNC(=S)N(c2cccc(C)c2C)C1	-21%	4%	-10%	7%	?	10µM*
CN(C)CCCN(C(=O)c1sc2ccccc2c1Cl)c1nc2c(F)cccc2s1	-23%	?	?	-23%	-11%	5%
SMILES	12-LOX inh	DT40 TDP1 no CPT	ELG1 DNA repair	TDP1 cell CPT	VP16 counter	RORgamma inh
O=C(Nc1ccc(CN2CCOCC2)cc1)c1ccc(-c2ccc(Br)cc2)o1	-11%[57.4 µM]	18µM*	18µM*	16µM*	-26%	-38%
O=C1N2CCCC2CN1C1CCN(Cc2ccccn2)CC1 (stereo not drawn)	50%[176 µM]	·	·	·	·	·
C=CCc1cccc(CNc2nc3ccccc3n2CCC)c1O	-11%	23µM*	-17%	?	?	-1%
Nc1c(C(=O)CSc2ccccn2)c(=O)[nH]c(=O)n1C1CC1	-10%	-1%	?	-12%	·	·
O=C(C1=NNCC1c1ccc(Cl)cc1)C1CO1 (stereo not drawn)	-11%	?	?	8.2µM*	2%	-2%[10 µM]
C=CC[C@H](CC(=O)N(CCO)Cc1ccccc1)C(=O)NCCOC(=O)[C@@H](CC=C)Cc1ccc(F)cc1	7%	?	?	?	·	·
CC(=O)NN1C(=O)/C(=C\c2ccc(Br)o2)SC1=S	?	16µM*	?	?	?	-10%
CCN1c2cc(C(=O)NC3CCCCCC3)ccc2C(=O)N2CCCCC21 (stereo not drawn)	10%	·	·	·	·	·
CCO[C@@H]1OC(C(=O)N2CCOCC2)=C[C@H](c2ccc(C(F)(F)F)cc2)[C@H]1CCCO	26%	?	-15%	15µM*	-16%	30%
CC(C)C[C@@H](CN1CCC[C@@H]1CN1C(=S)NC[C@@H]1Cc1ccccc1)N1C[C@H](Cc2ccc(O)cc2)N(CC2CCCCC2)C1=S	-10%	23µM*	·	?	·	·
CCOC(=O)c1cccc(NC(=O)c2ccc3nc(Cc4ccccc4)oc3c2)c1	-2%	16µM*	·	23µM*	·	·
CCOC(=O)N1CCN(Cc2nc3c(c(=O)n(C)c(=O)n3C)n2CC(=O)OC)CC1	-17%	·	·	·	·	·
COc1ccc(CCNC(=O)CN(c2cc(C)cc(C)c2)S(=O)(=O)c2c(C)noc2C)cc1OC	10%	18µM*	-2%	?	-7%	-19%
CC(S(=O)(=O)c1ccccc1)S(=O)(=O)c1ccccc1	12%	-6%	·	2%	·	·
Cc1csc2nc(O)c(C(=O)NC3CCCCC3C)c(=O)n12 (stereo not drawn)	6%	18µM*	18%	?	·	·
Cc1nc2ccccc2nc1SCC(=O)Nc1ccccc1OC(C)C	0%	·	·	·	·	·
O=C(NNC(=O)c1ccc2ccccc2c1O)NC1CCCCC1	i	2%	11%	-16%	1%	20%
Cc1ccccc1-n1c(SCc2csc(Nc3ccccc3)n2)nnc1-c1cccnc1	-13%	13µM*	?	12µM*	?	?
C(=Nc1cnc2ccccc2c1)c1cccnc1	·	5%	·	17%	·	·
S=C(Nc1cccc(Cl)c1)NC1CCCCC1	-25%	-29%	0%	-9%	10µM*	3.5µM*
